In PubChem BioAssay (NCATS):
Results filed as inconclusive are left out. Values without a mark were called inactive. The source made the active and inactive calls. Calls follow the shape of the dose curve; as a rule, active = well fitted inhibition curve with a large enough effect; inconclusive = small, poorly fitted or top-dose-only effect; inactive = flat fitted curve, though single readings scatter. Where a SMILES comes first, the peptide text is derived from it. Bridges are numbered along the chain shown (N, C = ends). [ ]: non-standard residue; d: D form. hArg = N=C(N)NCCCC[C@H](N)C(=O)O; Mpa = O=C(O)CCS

Biological target: Ubiquitin carboxyl-terminal hydrolase 1 (Homo sapiens) (UniProt O94782)
Sequence (O94782 whole entry, looked up): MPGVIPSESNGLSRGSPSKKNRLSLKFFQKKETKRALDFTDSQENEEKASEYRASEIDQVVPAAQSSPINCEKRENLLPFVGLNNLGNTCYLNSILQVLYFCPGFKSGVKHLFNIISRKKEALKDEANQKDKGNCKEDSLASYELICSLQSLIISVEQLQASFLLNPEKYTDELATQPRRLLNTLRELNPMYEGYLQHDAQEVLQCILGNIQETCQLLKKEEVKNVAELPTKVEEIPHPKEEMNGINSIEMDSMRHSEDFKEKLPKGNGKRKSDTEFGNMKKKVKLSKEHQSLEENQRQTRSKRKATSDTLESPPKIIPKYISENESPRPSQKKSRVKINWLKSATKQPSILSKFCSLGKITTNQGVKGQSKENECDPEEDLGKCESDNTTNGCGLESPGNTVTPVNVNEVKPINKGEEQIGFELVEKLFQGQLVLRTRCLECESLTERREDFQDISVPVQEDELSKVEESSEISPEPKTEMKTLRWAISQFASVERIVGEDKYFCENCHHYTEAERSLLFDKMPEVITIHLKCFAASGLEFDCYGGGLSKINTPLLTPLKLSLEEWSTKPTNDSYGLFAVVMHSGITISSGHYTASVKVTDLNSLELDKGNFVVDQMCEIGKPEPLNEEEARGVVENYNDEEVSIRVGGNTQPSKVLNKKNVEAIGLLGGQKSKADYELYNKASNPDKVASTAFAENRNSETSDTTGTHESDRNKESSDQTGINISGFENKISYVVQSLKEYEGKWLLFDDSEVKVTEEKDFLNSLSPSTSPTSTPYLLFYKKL
Test: Inhibitors of USP1/UAF1: Pilot qHTS (AID 504865);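 also: rhodamine fluorescence freed from ubiquitin-rhodamine substrate followed over time; top concentration of the series differs between compounds; nearly all actives have a fitted effect of over 35% in size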
Settings: purified USP1/UAF1, Ub-rhodamine cleavage fluorescence; series mostly up to 114 µM; activity change, negative = inhibition: at the top concentration
How it was run: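 Deubiquitinase activity followed as kinetic rhodamine fluorescence release from 150 nM Ub-Rho. 1 nM USP1/UAF1 with compound, after 15 min room-temperature preincubation, in HEPES pH 7.8 buffer containing TCEP, EDTA, BSA and Tween-20.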
% is scaled to controls: 0 for no effect and ±100 for the full control effect.

Compared with NC(=O)[C@@H]1CSSCCC(=O)N[C@@H](CCCCN=C(N)N)C(=O)NCC(=O)N[C@@H](CC(=O)O)C(=O)N[C@@H](Cc2c[nH]c3ccccc23)C(=O)N2CCC[C@H]2C(=O)N1 ([Mpa][hArg]GDWPC-NH2; disulfide 1-7), CCN(CC)CC1CCCCN1CC(=O)N1c2ccccc2C(=O)Nc2cccnc21 (stereo not given) is higher in “activity change, negative = inhibition” value: -13% for the first, -5.97% for the second.

First: C[n+]1ccccc1/C=N/O
Second: C/C=C/C(=O)N(CC)c1ccccc1C
The “activity change, negative = inhibition” value of the first is higher: -4.18% for the first, -10.2% for the second.

Compared with O=C1c2ccccc2C(=O)C1c1ccc(Br)cc1, NNC(=O)CP(=O)(c1ccccc1)c1ccccc1 is higher in “activity change, negative = inhibition” value: -2.81% for the first, -0.971% for the second.

First: Cc1ccc(S(=O)(=O)NC(=O)NC2CCCCCCC2)cc1
Second: NC(=O)NS(=O)(=O)c1ccc(N)cc1
The “activity change, negative = inhibition” value of the first is higher: -2.11% for the first, -11.8% for the second.

Compared with CCOC(N)=O, CC(C)C[C@@H](N)C(=O)O is higher in “activity change, negative = inhibition” value: -7.7% for the first, -3.4% for the second.

Compared with Nc1ncnc2c1ncn2[C@@H]1O[C@H](COP(=O)(O)O)[C@@H](O)[C@H]1O, CC(C(=O)O)c1ccc2c(c1)Cc1cccnc1O2 (stereo not given) is higher in “activity change, negative = inhibition” value: -3.28% for the first, -1.27% for the second.

First: Cc1cccc(C)c1NC(=O)CC12CCCN1CCC2
Second: Cc1cccc(C(=O)O)c1O
The “activity change, negative = inhibition” value of the first is higher: -1.8% for the first, -10.4% for the second.

Going from CCCCCCCC(=O)OCC(O)CO (stereo not given) to CCCCCC(C)N (stereo not given), the “activity change, negative = inhibition” value rises from -9.17% to -8.95%.

Going from Cc1c(Cn2ccnc2)c2ccccc2n1CCC(=O)O to O=C(Cn1ccnc1[N+](=O)[O-])NCc1ccccc1, the “activity change, negative = inhibition” value rises from -4.63% to -2.89%.

First: CCN(CC)CCOC(=O)C(c1ccccc1)c1ccccc1
Second: O=C(O)c1ccc(OCCCOc2ccc(C(=O)O)cc2)cc1
The “activity change, negative = inhibition” value of the first is higher: -8.55% for the first, -9.96% for the second.

Compared with NC(N)=NCCN1CCCCCCC1, Nc1c2c(nc3c1CCC3)CCCC2 is lower in “activity change, negative = inhibition” value: 2.06% for the first, 0.458% for the second.

Going from OCC(O)CS (stereo not given) to CC(=O)N[C@@H](Cc1ccc(O)cc1)C(=O)O, the “activity change, negative = inhibition” value falls from 2.55% to -5.59%.

Going from COc1cc(C(=O)NCCCCCC(=O)O)cc(OC)c1OC to COc1nccnc1NS(=O)(=O)c1ccc(N)cc1, the “activity change, negative = inhibition” value rises from -3.83% to 0.411%.

In the case of Cc1cc(NC(=O)C2=C(O)c3ccccc3S(=O)(=O)N2C)no1, the Potency is reported as “inactive”.
In the case of O=C(O)c1ccccc1OP(=O)(O)O, the Potency is reported as “inactive”.
O=C(O)c1ccccc1C(=O)Nc1ccc(S(=O)(=O)Nc2nccs2)cc1 was tested, and the Potency was “inactive”.

First: C[C@@H]1CCC[C@H](C)N1
Second: CCCNC(C)(C)COC(=O)c1ccccc1
The “activity change, negative = inhibition” value of the first is lower: -6.16% [at 54.9 µM] for the first, 1.93% [at 54.9 µM] for the second.

First: CC(=O)N[C@@H](CC(C)C)C(=O)O
Second: CC(C)(C)C(=O)OCOC(=O)[C@@H]1N2C(=O)[C@@H](NC(=O)[C@H](N)c3ccccc3)[C@H]2SC1(C)C
The “activity change, negative = inhibition” value of the first is lower: -0.611% [at 54.9 µM] for the first, 1.51% [at 54.9 µM] for the second.

Going from NC(N)=NS(=O)(=O)c1ccc(N)cc1 to CC[N+](C)(CC)CCOC(=O)C1c2ccccc2Oc2ccccc21, the “activity change, negative = inhibition” value rises from 8.88% [at 54.9 µM] to 9.61% [at 54.9 µM].
